Screens from PubChem BioAssay.
TNF death inh = inhibitors of TNF-alpha triggered necroptosis, primary screen, cell-based, Jurkat FADD-/-, single concentration | AID 463075, 2010 | Jurkat FADD-/- TNF necroptosis rescue, ATP luminescence, 24 h; 0 = TNF only, 100 = no-TNF cells | 0.068% of 220,000 active | activation (protection from cell death), % at 10 µM;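 active = activation, meaning protection from cell death, of at least 50% relative to plate controls; inactive = activation below 50%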;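 also: necroptosis triggered by 40 ng/mL TNF-alpha added together with compound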
Calpain2 inh = inhibitors of pig calpain II, primary screen, biochemical, fluorogenic peptide substrate, 1536-well. purified calpain II, 30 min. inhibition, % at 16 µM. 0.37% of 220,000 active;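 active = inhibition above about 50%, limit read from the data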
Mcl1-Bid inh = Mcl-1/Bid binding inhibitors, primary screen, biochemical, TR-FRET, 1536-well; 0.97% of 220,000 active; Induced myeloid leukemia cell differentiation protein Mcl-1 (Homo sapiens), Q07820; TR-FRET Mcl-1/Bid-Dy647 peptide binding; inhibition, % at 21.7 µM;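 active = compounds that cut the binding signal by more than half at the single screening dose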;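 also: His-tagged Mcl-1 with europium anti-His antibody binding Bid BH3 peptide; 0% = Mcl-1 plus peptide wells and 100% = peptide-only wells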
Target sequence (Q07820 whole entry, looked up): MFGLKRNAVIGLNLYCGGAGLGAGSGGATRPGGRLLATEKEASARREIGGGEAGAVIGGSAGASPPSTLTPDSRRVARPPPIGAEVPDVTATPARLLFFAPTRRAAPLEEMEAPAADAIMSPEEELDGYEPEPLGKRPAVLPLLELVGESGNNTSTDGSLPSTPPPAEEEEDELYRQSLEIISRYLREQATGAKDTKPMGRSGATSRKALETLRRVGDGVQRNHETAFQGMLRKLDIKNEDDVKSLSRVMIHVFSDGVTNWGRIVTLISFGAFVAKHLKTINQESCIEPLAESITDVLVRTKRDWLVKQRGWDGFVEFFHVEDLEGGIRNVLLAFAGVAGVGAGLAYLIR
Bim-Mcl-1 = inhibitors of Bim peptide binding to Mcl-1, primary screen, biochemical, bead-based flow cytometry, multiplex; Induced myeloid leukemia cell differentiation protein Mcl-1 (Homo sapiens), Q07820; Bim peptide-Mcl-1 binding; inhibition, % at 10 µM; 0.1% of 190,000 active; AID 1009, 2008; in the data active = inhibition above about 40%;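 also: 0% = no compound tracer wells and 100% = peptide blocker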
L929 necroptosis = inhibitors of zVAD-triggered necroptosis, primary screen, L929 cells. L929 zVAD necroptosis rescue, ATP luminescence, 24 h; with zVAD 60 µM. viability rescue, % at 10 µM. 0.38% of 220,000 active;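 active = activation, scaled between plate controls, above about 75%, limit read from the data; inactive = activation under that limit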;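 also: 0% = zVAD with DMSO and 100% = DMSO alone without zVAD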
Mcl1 Noxa PPI = Mcl-1/Noxa binding inhibitors, primary screen, biochemical, TR-FRET, 1536-well. Induced myeloid leukemia cell differentiation protein Mcl-1 (Homo sapiens), Q07820. TR-FRET Mcl-1/Noxa peptide binding, 2 h. inhibition, % at 21.7 µM. 1.5% of 220,000 active;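 active = compounds that cut the protein-peptide binding signal by more than 50% relative to plate controls in a single-dose test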;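 also: His-tagged Mcl-1 with rhodamine Noxa BH3 peptide and terbium anti-His antibody; 0% = Mcl-1 plus Noxa peptide wells and 100% = peptide-only wells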
Active calls of the source: *; i = inactive; . = not tested or not shown. A selection: hits, their analogues and other compounds. The true share with any hit is near 2.8%.

SMILES	TNF death inh	Calpain2 inh	Mcl1-Bid inh	Bim-Mcl-1	L929 necroptosis	Mcl1 Noxa PPI
CCC1CCCCN1C(=O)c1sc2ncnc(N(CC)CC)c2c1C (centres undefined)	0	-14	-4	-2	1	3
Cc1ccc(C(=O)OC/C(O)=C(\C#N)c2nc3ccccc3[nH]2)cc1S(=O)(=O)N1CCOCC1	2	-79	-28	-2	1	-18
CC(C)Cn1c(N)c(C(=O)COC(=O)c2ccccc2Cl)c(=O)n(C)c1=O	-3	43	-9	0	1	61*
CO/N=C/NC(=O)c1ccc([N+](=O)[O-])c(CS(=O)(=O)c2ccc(Cl)cc2)c1	-4	-96	-7	-1	0	65*
Oc1ccccc1NCC(O)Cn1ccc2ccccc21 (centres undefined)	-9	-40	33	1	1	74*
O=C(O)c1ccccc1NS(=O)(=O)c1cccc2cccnc12	3	-12	-4	-3	.	-1
O=C(/C=C/Nc1ccc([N+](=O)[O-])cc1)c1ccc(Br)cc1	1	-21	15	0	4	53*
COc1ccc(S(=O)(=O)N2CCN(C(=O)NC3CCCCC3)CC2)cc1OC	-1	-12	-61	-4	-1	56*
O=C(CSc1nnc2c3ccccc3c3ccccc3c2n1)Nc1ccccc1F	-5	-41	4	7	0	61*
COc1ccc(Cl)cc1C(=O)Nc1ccccc1N1CCN(C)CC1	3	-25	-8	0	0	56*
Cc1cccc(CN2CCc3c(OCC(=O)NCc4ccco4)cccc3C2=O)c1	-5	6	95*	-7	0	3
O=c1[nH]c(=O)n(CCc2ccc(F)cc2)c(O)c1C=NCc1ccc2c(c1)OCO2	-3	9	53*	-7	0	-21
CC1CCCC(NC2CCCCNC2=O)C1 (centres undefined)	1	-24	83*	2	0	-11
COc1ccc(C2=NN(c3ccccc3)C(=O)/C2=C\c2ccc(O)c(OC)c2)cc1	0	4	-31	3	1	52*
Cc1cc(=O)oc2cc(OCC(=O)N3CCOCC3)ccc12	1	-24	13	-11	-1	64*
Clc1ccc(OCCOCCN2CCCCC2)c(Br)c1	-5	10	62*	0	-1	34
CC12CCC(C(=O)Nc3nc4ccccc4s3)(OC1=O)C2(C)C (centres undefined)	1	2	-9	-3	5	1
Cc1ccc(O)c(C(=O)c2cnn(C(=O)COc3ccccc3C#N)c2)c1	0	21	18	.	0	31
Cc1nn(CC(=O)NCCCc2ccccc2)c(C)c1[N+](=O)[O-]	1	-18	-9	0	0	21
CNC(=S)NCc1ccc2[nH]c3c(c2c1)CCCC3	-3	-16	-38	3	2	13
COc1ccc2c(=O)c3c(=O)n(CCc4ccccc4)c(C(C)C)nc3oc2c1	4	-2	77*	.	2	10
Cc1ccc(-n2c3nc(=O)n(C)c(=O)c-3cc3ccccc32)cc1	2	-313	44	.	0	-4
CC1CN(S(=O)(=O)c2cccc(C(=O)OC/C(O)=C(\C#N)c3nc4ccccc4[nH]3)c2)CC(C)O1 (centres undefined)	2	-71	-24	-3	3	6
CC12CN3CC(C)(CN(C1)C3c1ccccc1)C2O (centres undefined)	2	-28	3	-2	2	9
COC(=O)c1ccc(COc2ccc(/C=C(\C#N)c3nc4ccccc4[nH]3)cc2OC)o1	-9	-92	-35	-3	1	5
SMILES	TNF death inh	Calpain2 inh	Mcl1-Bid inh	Bim-Mcl-1	L929 necroptosis	Mcl1 Noxa PPI
Cc1c(CCC(=O)O)c(=O)oc2c(C)c(OCc3cc4c(cc3Cl)OCO4)ccc12	2	9	-31	.	1	58*
O=C(O)c1ccc2c(=O)n3cc(C(=O)c4ccccc4O)cc(Cl)c3nc2c1	2	-1	-94	.	0	60*
CCCCn1c(=O)c(CCC(=O)OCC(=O)Nc2ccc(F)c(Cl)c2)nc2ccccc21	1	8	-1	15	1	-5
OC(c1ccccc1)c1nccc2ccccc12 (centres undefined)	0	-16	-9	-5	2	5
CN(C)/C=N/c1ncn(-c2ncc(C(F)(F)F)cc2Cl)n1	0	-12	-14	-1	5	9
COc1cc(OC)cc(C(=O)NNC(=S)NCc2ccco2)c1	0	-3	-35	-1	4	15
CCc1nnc(NC(=O)c2ccc(-c3ccc([N+](=O)[O-])cc3Cl)o2)s1	1	-30	66*	0	18	59*
COc1ccc(C(C)C)cc1S(=O)(=O)n1ccnc1C	-1	16	-7	0	0	11
COc1cc2c(cc1OC)CN(CC(=O)Nc1ccc(Cl)c(S(=O)(=O)N(C)C)c1)CC2	2	-50	-15	-2	0	18
O=C(Cc1ccc(S(=O)(=O)N2CCOCC2)s1)Nc1nc2c(s1)CCCC2	1	-35	-59	0	0	71*
CN1CCN(Cc2cccc(Oc3ccc(Cl)cc3)c2)CC1	0	1	67*	-1	0	27
Cn1c(N)c(C(=O)c2cc(-c3ccccn3)nc3ccccc23)c(=O)[nH]c1=O	0	0	-43	-1	-1	-1
COC(=O)c1ccccc1NC(=O)c1cc(-c2ccc(O)cc2)on1	-9	-37	12	0	1	68*
O=c1c2ccccc2nc(/C=C/c2cccnc2)n1CCc1ccccc1	-7	-14	95*	.	0	22
O=C(O)c1cc(-c2ccc(/C=N/N3C(=O)C4C5C=CC(CC5)C4C3=O)o2)ccc1Cl (centres undefined)	0	-10	-14	-1	5	12
Cc1cccc(NC2=C(NC(=O)c3ccccc3)C(=O)c3ccccc3C2=O)c1	-11	7	-1	-4	2	94*
N#C/C(=C(/O)c1ccc(-c2cccc([N+](=O)[O-])c2)o1)c1nc2ccccc2s1	0	-96	15	-1	1	88*
CNCc1ccccc1Sc1cc(O)ccc1O	-9	10	40	-2	3	99*
C=CCn1c(SCC(=O)c2[nH]c(C)c(C(=O)OCC)c2C)nc2scc(-c3ccc(OC)c(OC)c3)c2c1=O	2	-24	84*	6	1	50
Cc1ccc2c(c1)c1cccc3c1n2CCN3CCC(N)=O	3	i	-71	4	0	67*
NC(=O)CC(NC(=O)Cc1ccc(Cl)cc1)c1ccc(NC2CCCC2)c([N+](=O)[O-])c1 (centres undefined)	8	-20	-20	.	0	-10
O=C(C1=C[C@@H](c2csc3ccccc23)C[C@@H](OCc2ccc(CO)cc2)O1)N1CCN(Cc2ccccc2)CC1	2	-24	1	0	0	4
CNc1nn(-c2cccc(Cl)c2)nc1N	-7	2	96*	-6	0	-66
